Several values for one entry are separate records, joined by “and”; a condition that tells them apart may be missing. Equal entries are not always repeated. Screen size: about 5,500 compounds; about 2,000 (36%) were called active. About 18% were inconclusive and are not listed. Cut-off read from the data, not from the text of the source: active = normalized growth mostly below about 0.91 (no sharp cut-off); inconclusive = no clear call, values can overlap the other calls; inactive = mostly above about 0.92. This is one part of the list.
Experiment: chemical genetic growth profiling, strain panel (AID 1159580);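 note: tested at 20 µM; growth read once vehicle control cultures reached saturation at 30 °C; 1 = growth at the plate median or of vehicle wells; lower values mean less growth of the strain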
Details: growth OD

Measured: normalized growth

Cc1cc(O)ccc1Cl
active: S. cerevisiae deletion strains, locus YAL021C, strain ccr4, active compounds read low 1.11 [resistant] | S. cerevisiae deletion strains, locus YDR137W, strain rgp1, active compounds read low 0.816 | S. cerevisiae deletion strains, locus YDR159W, strain sac3, active compounds read low 0.784 | S. cerevisiae deletion strains, locus YDR195W, strain ref2 1.2 [resistant] | S. cerevisiae deletion strains, locus YLR262C, strain YPT6 (second series), active compounds read low 0.814 | S. cerevisiae deletion strains, locus YMR125W, strain sto1, active compounds read low 1.13 [resistant]
inactive: S. cerevisiae deletion strains, locus YAL026C, strain drs2, active compounds read low 1.01 | S. cerevisiae deletion strains, locus YAL030W, strain snc1, active compounds read low 1.02 | S. cerevisiae deletion strains, locus YBL061C, strain skt5, active compounds read low 0.992 | S. cerevisiae deletion strains, locus YBR009C, strain hhf1, active compounds read low 0.999 | S. cerevisiae deletion strains, locus YBR021W, strain FUR4, active compounds read low 1.02 | S. cerevisiae deletion strains, locus YBR023C, strain chs3, active compounds read low 1.01 | S. cerevisiae deletion strains, locus YBR171W, strain sec66, active compounds read low 0.997 | S. cerevisiae deletion strains, locus YBR229C, strain ROT2, active compounds read low 1 | S. cerevisiae deletion strains, locus YBR231C, strain swc5, active compounds read low 0.993 | S. cerevisiae deletion strains, locus YBR279W, strain paf1, active compounds read low 1.02 | S. cerevisiae deletion strains, locus YCL011C, strain gbp2, active compounds read low 1.01 | S. cerevisiae deletion strains, locus YCL016C, strain dcc1, active compounds read low 1.01 | S. cerevisiae deletion strains, locus YCL029C, strain bik1, active compounds read low 0.983 | S. cerevisiae deletion strains, locus YCL069W, strain vba3, active compounds read low 1.02 | S. cerevisiae deletion strains, locus YCR088W, strain abp1, active compounds read low 1.01 | S. cerevisiae deletion strains, locus YDL005C, strain med2, active compounds read low 1.02 | S. cerevisiae deletion strains, locus YDL035C, strain GPR1, active compounds read low 0.955 | S. cerevisiae deletion strains, locus YDL040C, strain nat1, active compounds read low 1 | S. cerevisiae deletion strains, locus YDL074C, strain BRE1, active compounds read low 0.987 | S. cerevisiae deletion strains, locus YDL101C, strain DUN1, active compounds read low 1.03 | S. cerevisiae deletion strains, locus YDL185W, strain tfp1, active compounds read low 0.986 | S. cerevisiae deletion strains, locus YDL192W, strain arf1, active compounds read low 1 | S. cerevisiae deletion strains, locus YDR001C, strain nth1, active compounds read low 1.01 | S. cerevisiae deletion strains, locus YDR069C, strain doa4, active compounds read low 1.03 | S. cerevisiae deletion strains, locus YDR101C, strain arx1, active compounds read low 0.992 | S. cerevisiae deletion strains, locus YDR162C, strain NBP2, active compounds read low 0.986 | S. cerevisiae deletion strains, locus YDR297W, strain sur2, active compounds read low 1.03 | S. cerevisiae deletion strains, locus YDR318W, strain mcm21, active compounds read low 0.993 | S. cerevisiae deletion strains, locus YDR334W, strain swr1, active compounds read low 1.02 | S. cerevisiae deletion strains, locus YDR335W, strain msn5, active compounds read low 1 | S. cerevisiae deletion strains, locus YDR388W, active compounds read low 1 | S. cerevisiae deletion strains, locus YDR392W, strain spt3, active compounds read low 0.944 | S. cerevisiae deletion strains, locus YDR502C, strain sam2, active compounds read low 0.974 | S. cerevisiae deletion strains, locus YEL003W, strain gim4, active compounds read low 1.01 | S. cerevisiae deletion strains, locus YEL037C, strain rad23, active compounds read low 1.01 | S. cerevisiae deletion strains, locus YEL061C, strain CIN8 (second series), active compounds read low 1.01 | S. cerevisiae deletion strains, locus YEL061C, strain CIN8, active compounds read low 0.999 | S. cerevisiae deletion strains, locus YER015W, strain faa2, active compounds read low 0.993 | S. cerevisiae deletion strains, locus YER016W, strain bim1, active compounds read low 0.994 | S. cerevisiae deletion strains, locus YER110C, active compounds read low 1.01 | S. cerevisiae deletion strains, locus YER111C, strain swi4, active compounds read low 1.01 | S. cerevisiae deletion strains, locus YER155C, strain BEM2 (second series), active compounds read low 0.991 | S. cerevisiae deletion strains, locus YER155C, strain BEM2, active compounds read low 1 | S. cerevisiae deletion strains, locus YER167W, strain BCK2, active compounds read low 0.997 | S. cerevisiae deletion strains, locus YFR010W, strain ubp6, active compounds read low 1 | S. cerevisiae deletion strains, locus YGL078C, strain dbp3, active compounds read low 0.981 | S. cerevisiae deletion strains, locus YGL086W, strain mad1, active compounds read low 0.968 | S. cerevisiae deletion strains, locus YGL167C, strain pmr1, active compounds read low 1.02 | S. cerevisiae deletion strains, locus YGL173C, strain kem1, active compounds read low 0.948 | S. cerevisiae deletion strains, locus YGL227W, strain vid30, active compounds read low 1 | S. cerevisiae deletion strains, locus YGL240W, strain doc1, active compounds read low 0.999 | S. cerevisiae deletion strains, locus YGL248W, strain PDE1, active compounds read low 1.02 | S. cerevisiae deletion strains, locus YGL253W, strain hxk2, active compounds read low 1.01 | S. cerevisiae deletion strains, locus YGR135W, strain pre9, active compounds read low 1.02 | S. cerevisiae deletion strains, locus YGR252W, strain gcn5, active compounds read low 0.936 | S. cerevisiae deletion strains, locus YHR013C, strain ard1, active compounds read low 1.13 | S. cerevisiae deletion strains, locus YHR027C, strain rpn1, active compounds read low 0.991 | S. cerevisiae deletion strains, locus YHR030C, strain SLT2, active compounds read low 0.999 and 0.932 | S. cerevisiae deletion strains, locus YHR079C, strain IRE1 (second series), active compounds read low 1.01 | S. cerevisiae deletion strains, locus YHR079C, strain IRE1, active compounds read low 0.954 | S. cerevisiae deletion strains, locus YHR094C, strain hxt1, active compounds read low 1.01 | S. cerevisiae deletion strains, locus YHR129C, strain ARP1, active compounds read low 1.01 | S. cerevisiae deletion strains, locus YHR142W, strain chs7, active compounds read low 0.981 | S. cerevisiae deletion strains, locus YHR200W, strain rpn10, active compounds read low 1 | S. cerevisiae deletion strains, locus YIL066C, strain RNR3, active compounds read low 1 | S. cerevisiae deletion strains, locus YIL073C, strain SPO22, active compounds read low 1.04 | S. cerevisiae deletion strains, locus YIL125W, strain kgd1, active compounds read low 1.01 | S. cerevisiae deletion strains, locus YIR030C, strain dcg1, active compounds read low 1 | S. cerevisiae deletion strains, locus YJL092W, strain hpr5, active compounds read low 0.989 | S. cerevisiae deletion strains, locus YJL095W, strain BCK1 (second series), active compounds read low 1.01 | S. cerevisiae deletion strains, locus YJL095W, strain BCK1, active compounds read low 1.02 and 0.938 | S. cerevisiae deletion strains, locus YJL115W, strain asf1, active compounds read low 1.02 | S. cerevisiae deletion strains, locus YJL129C, strain trk1, active compounds read low 1 | S. cerevisiae deletion strains, locus YJL134W, strain LCB3, active compounds read low 1.01 | S. cerevisiae deletion strains, locus YJL154C, strain vps35, active compounds read low 1.01 | S. cerevisiae deletion strains, locus YJL164C, strain tpk1, active compounds read low 1.02 | S. cerevisiae deletion strains, locus YJL166W, strain qcr8, active compounds read low 1 | S. cerevisiae deletion strains, locus YJL168C, strain set2, active compounds read low 1.01 | S. cerevisiae deletion strains, locus YJL187C, strain SWE1 (second series), active compounds read low 1.02 | S. cerevisiae deletion strains, locus YJR043C, strain POL32, active compounds read low 0.991 | S. cerevisiae deletion strains, locus YJR066W, strain TOR1, active compounds read low 0.942 | S. cerevisiae deletion strains, locus YKL009W, strain mrt4, active compounds read low 0.979 | S. cerevisiae deletion strains, locus YKL068W, active compounds read low 1 | S. cerevisiae deletion strains, locus YKL085W, strain MDH1 (second series), active compounds read low 0.998 | S. cerevisiae deletion strains, locus YKL085W, strain MDH1, active compounds read low 0.998 | S. cerevisiae deletion strains, locus YKL160W, strain elf1, active compounds read low 1.02 | S. cerevisiae deletion strains, locus YKR001C, strain vps1, active compounds read low 0.937 | S. cerevisiae deletion strains, locus YKR026C, strain gcn3, active compounds read low 1.01 | S. cerevisiae deletion strains, locus YKR091W, strain srl3, active compounds read low 1.03 | S. cerevisiae deletion strains, locus YLL001W, strain dnm1, active compounds read low 0.992 | S. cerevisiae deletion strains, locus YLL026W, active compounds read low 0.987 | S. cerevisiae deletion strains, locus YLL041C, strain sdh2, active compounds read low 1 | S. cerevisiae deletion strains, locus YLR027C, strain aat2, active compounds read low 1 | S. cerevisiae deletion strains, locus YLR039C, strain RIC1, active compounds read low 0.874 | S. cerevisiae deletion strains, locus YLR058C, strain SHM2, active compounds read low 1.02 | S. cerevisiae deletion strains, locus YLR102C, strain apc9, active compounds read low 1 | S. cerevisiae deletion strains, locus YLR113W, strain HOG1, active compounds read low 0.965 | S. cerevisiae deletion strains, locus YLR221C, strain rsa3, active compounds read low 0.994 | S. cerevisiae deletion strains, locus YLR258W, strain gsy2, active compounds read low 1.01 | S. cerevisiae deletion strains, locus YLR262C, strain YPT6, active compounds read low 0.904 | S. cerevisiae deletion strains, locus YLR268W, strain sec22, active compounds read low 0.991 | S. cerevisiae deletion strains, locus YLR320W, strain mms22, active compounds read low 0.959 | S. cerevisiae deletion strains, locus YLR330W, strain CHS5, active compounds read low 1 | S. cerevisiae deletion strains, locus YLR342W, strain FKS1 (second series), active compounds read low 0.986 | S. cerevisiae deletion strains, locus YLR342W, strain FKS1, active compounds read low 0.982 | S. cerevisiae deletion strains, locus YLR357W, strain rsc2, active compounds read low 1.08 | S. cerevisiae deletion strains, locus YLR370C, strain arc18, active compounds read low 1.01 | S. cerevisiae deletion strains, locus YLR371W, strain rom2, active compounds read low 1 | S. cerevisiae deletion strains, locus YLR384C, strain iki3, active compounds read low 0.993 | S. cerevisiae deletion strains, locus YLR418C, strain cdc73, active compounds read low 1.02 | S. cerevisiae deletion strains, locus YML016C, strain PPZ1, active compounds read low 1 | S. cerevisiae deletion strains, locus YML032C, strain rad52, active compounds read low 0.981 | S. cerevisiae deletion strains, locus YML120C, strain ndi1, active compounds read low 1 | S. cerevisiae deletion strains, locus YML124C, strain tub3, active compounds read low 0.994 | S. cerevisiae deletion strains, locus YMR058W, strain fet3, active compounds read low 0.965 | S. cerevisiae deletion strains, locus YMR078C, strain ctf18, active compounds read low 1.01 | S. cerevisiae deletion strains, locus YMR129W, active compounds read low 1.02 | S. cerevisiae deletion strains, locus YMR205C, strain PFK2, active compounds read low 0.987 | S. cerevisiae deletion strains, locus YMR223W, strain ubp8, active compounds read low 1.01 | S. cerevisiae deletion strains, locus YMR231W, strain pep5, active compounds read low 1.02 | S. cerevisiae deletion strains, locus YMR263W, strain SAP30, active compounds read low 1.02 | S. cerevisiae deletion strains, locus YMR307W, strain GAS1, active compounds read low 0.957 | S. cerevisiae deletion strains, locus YNL067W, strain RPL9B, active compounds read low 1.02 | S. cerevisiae deletion strains, locus YNL071W, strain lat1, active compounds read low 1.01 | S. cerevisiae deletion strains, locus YNL153C, strain GIM3, active compounds read low 1.03 | S. cerevisiae deletion strains, locus YNL183C, strain NPR1, active compounds read low 0.896 | S. cerevisiae deletion strains, locus YNL209W, strain ssb2, active compounds read low 1 | S. cerevisiae deletion strains, locus YNL233W, strain BNI4, active compounds read low 1.01 | S. cerevisiae deletion strains, locus YNL248C, strain rpa49, active compounds read low 1.02 | S. cerevisiae deletion strains, locus YNL250W, strain rad50, active compounds read low 0.996 | S. cerevisiae deletion strains, locus YNL271C, strain bni1, active compounds read low 1.01 | S. cerevisiae deletion strains, locus YNL298W, strain CLA4, active compounds read low 0.95 | S. cerevisiae deletion strains, locus YNL307C, strain MCK1, active compounds read low 1 | S. cerevisiae deletion strains, locus YNL322C, strain KRE1 (second series), active compounds read low 1.06 | S. cerevisiae deletion strains, locus YNL322C, strain KRE1, active compounds read low 0.999 | S. cerevisiae deletion strains, locus YNR049C, strain mso1, active compounds read low 0.999 | S. cerevisiae deletion strains, locus YNR052C, strain pop2, active compounds read low 1 | S. cerevisiae deletion strains, locus YOL012C, strain htz1 1.23 | S. cerevisiae deletion strains, locus YOL147C, strain pex11, active compounds read low 0.997 | S. cerevisiae deletion strains, locus YOR001W, strain rrp6, active compounds read low 0.991 | S. cerevisiae deletion strains, locus YOR061W, strain CKA2, active compounds read low 0.999 | S. cerevisiae deletion strains, locus YOR069W, strain VPS5, active compounds read low 1.01 | S. cerevisiae deletion strains, locus YOR070C, strain gyp1, active compounds read low 0.993 | S. cerevisiae deletion strains, locus YOR080W, strain dia2, active compounds read low 1.02 | S. cerevisiae deletion strains, locus YOR083W, strain WHI5, active compounds read low 0.936 | S. cerevisiae deletion strains, locus YOR106W, strain vam3, active compounds read low 0.976 | S. cerevisiae deletion strains, locus YOR136W, strain idh2, active compounds read low 0.999 | S. cerevisiae deletion strains, locus YOR144C, strain elg1, active compounds read low 1 | S. cerevisiae deletion strains, locus YOR184W, strain ser1, active compounds read low 0.982 | S. cerevisiae deletion strains, locus YOR231W, strain MKK1, active compounds read low 0.937 | S. cerevisiae deletion strains, locus YOR265W, strain rbl2, active compounds read low 1.01 | S. cerevisiae deletion strains, locus YOR270C, strain vph1, active compounds read low 1.01 | S. cerevisiae deletion strains, locus YOR290C, strain snf2, active compounds read low 1.02 | S. cerevisiae deletion strains, locus YOR316C, strain cot1, active compounds read low 1.01 | S. cerevisiae deletion strains, locus YPL051W, strain arl3, active compounds read low 0.992 | S. cerevisiae deletion strains, locus YPL078C, strain atp4, active compounds read low 0.938 | S. cerevisiae deletion strains, locus YPL106C, strain sse1, active compounds read low 1.1 | S. cerevisiae deletion strains, locus YPL240C, strain hsp82, active compounds read low 1.02 | S. cerevisiae deletion strains, locus YPL256C, strain CLN2, active compounds read low 0.968 | S. cerevisiae deletion strains, locus YPR119W, strain clb2, active compounds read low 1 | S. cerevisiae deletion strains, locus YPR141C, strain kar3, active compounds read low 1 | S. cerevisiae deletion strains, locus YPR163C, strain tif3, active compounds read low 1 | S. cerevisiae deletion strains, locus YPR167C, strain met16, active compounds read low 0.994 | S. cerevisiae deletion strains, strain wtn01, active compounds read low 0.974 | S. cerevisiae strains, strain wild type, active compounds read low 1.01

Source: PubChem BioAssay AID1159580 (chemical genetic matrix, 2015)
